Inconclusive results are not listed. The source made the active and inactive calls. Unless noted, calls follow the shape of the dose curve; as a rule, active = well fitted curve in the direction sought with a large enough effect; inconclusive = small, poorly fitted or top-dose-only effect, or another doubt; inactive = no such curve, though single readings can be large; an effect the other way counts as inactive or inconclusive.
Columns and labels:
[1] = target: Glucocorticoid receptor (Homo sapiens) (UniProt P04150); assay: qHTS assay for small molecule agonists of glucocorticoid receptor signaling (AID 588532; active = well fitted curve in the direction sought with a large enough effect in the signal ratio, with a control signal flat; the % refers to the signal ratio;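 also: 100% = dexamethasone at 0.1 µM and 0% = DMSO only wells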); settings: HeLa MMTV-bla, beta-lactamase ratio, agonist, 18 h; stronger effect = higher value; percent of dexamethasone control, DMSO zero
Procedure, shortened: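 MMTV-bla HeLa, beta-lactamase reporter; medium with 1% charcoal/dextran-stripped FBS; cpds up to 92 uM, 18 h, 37 C; CCF4 readout 460/530 nm; Hill fit → EC50, efficacy vs 0.1 uM dexamethasone = 100%.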

[2] = target: Glucocorticoid receptor (Homo sapiens) (UniProt P04150); assay: qHTS assay for small molecule antagonists of glucocorticoid receptor signaling (AID 588533; active = well fitted inhibition curve with a large enough effect in the signal ratio, with a control signal flat, not every such curve was filed as active; the % refers to the signal ratio;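 also: cells stimulated with 2 nM dexamethasone as agonist; % is scaled to controls: 0 for no effect and ±100 for the full control effect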); settings: HeLa MMTV-bla, GRE beta-lactamase ratio, antagonist mode, 18 h; series mostly up to 76.8 µM
Procedure, shortened: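 Antagonist-mode qHTS: compound titrations added to GRE-bla HeLa cells, then dexamethasone 2 nM final; 18 h, 37 C. CCF4 FRET fluorescence normalized to dexamethasone and DMSO; IC50 from Hill fit.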

[3] = qHTS assay for small molecule antagonists of peroxisome proliferator-activated receptor delta signaling (AID 588535); settings: HEK293T PPARd-UAS-bla, beta-lactamase FRET ratio, 18 h; 460 nm channel;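 also: cells co-treated with a PPAR-delta agonist as stimulator during compound exposure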
Procedure, shortened: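 Compounds tested in titration on PPAR-delta-UAS-bla HEK293T cells grown in charcoal/dextran-stripped serum (2%); beta-lactamase activity read via CCF4 emission at 460 and 530 nm.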

[4] = qHTS assay for small molecule agonists of retinoid X receptor alpha signaling (AID 588544; calls by dose curve;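 as to activation: 0% = DMSO basal wells and 100% = reference agonist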); settings: HEK293T RXRa-UAS-bla, beta-lactamase reporter, 18 h; 530 nm emission
[5] = target: Retinoic acid receptor RXR-alpha (Homo sapiens) (UniProt P19793); assay: as above; settings: HEK293T RXRa-UAS-bla, beta-lactamase reporter, 18 h; series mostly up to 76.7 µM
[6] = qHTS assay for small molecule antagonists of retinoid X receptor alpha signaling (AID 588546; active = well fitted inhibition curve with a large enough effect in the signal ratio, with a control signal flat, not every such curve was filed as active; the % refers to the signal ratio;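 also: cells stimulated with 9-cis-retinoic acid as agonist; % is scaled to controls: 0 for no effect and ±100 for the full control effect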); settings: HEK293T RXRa-UAS-bla, beta-lactamase ratio, antagonist mode; measured here: W530 green channel, cytotoxicity proxy
Procedure, shortened: (§1)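 Beta-lactamase reporter inhibition, read as CCF4 fluorescence ratio (ex 405, em 460/530 nm) after 2 h at RT. HEK293T UAS-bla cells, 2500/well, were stimulated with 9-cis-RA at 500 or 100 nM final alongside test compound for 18 h at 37 C.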

[7] = target: Retinoic acid receptor RXR-alpha (Homo sapiens) (UniProt P19793); assay: as above; settings: HEK293T RXRa-UAS-bla, beta-lactamase ratio, antagonist mode
Procedure, shortened: as §1

[8] = qHTS assay for small molecule activators of the p53 signaling pathway (AID 651743; active = well fitted activation curve with a large enough effect in the signal ratio, not every such curve was filed as active; the % refers to the signal ratio; also: % of control where 0% means no effect); settings: HCT-116 p53RE-bla, beta-lactamase FRET ratio, 16 h; activation: stronger effect = higher value
Procedure, shortened: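 Here HCT-116 cells with an integrated p53-responsive beta-lactamase gene were incubated with compounds (16 hours, 37 C) after a 5-hour plating period; beta-lactamase activity was detected as fluorescence intensity via B/G FRET substrate.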

[9] = qHTS assay for environmental chemicals that activate the Aryl hydrocarbon Receptor (AhR) signaling pathway (AID 651777); settings: 1A2-DRE human hepatoma cells, luciferase, 24 h; activation: stronger effect = higher value; also: % of control where 0% means no effect; nearly all actives have a fitted effect of over 15% in size
Procedure, shortened: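 Luminescence read-out: One-Glo added for 30 min at RT after 24 hr compound treatment (37 C, 5% CO2) of human hepatoma cells expressing a DRE/CYP1A2 promoter–luciferase reporter; increased signal indicates AhR activation.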

[10] = target: Peroxisome proliferator-activated receptor alpha (Homo sapiens) (UniProt Q07869); assay: qHTS assay for small molecule agonists of the peroxisome proliferator-activated receptor alpha (PPARalpha) signaling pathway (AID 651778); settings: PathHunter PPARalpha complementation, chemiluminescence, 6 h; max response: stronger effect = higher value; also: potency is read from the fitted curve at half-maximal effect; as to max response: % of control where 0% means no effect
Procedure, shortened: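 Cells plated at 2,000/well and held overnight at 37 C, 5% CO2, then compound added by pin tool for 6 hr; after PathHunter detection reagent and 60 min at room temperature, chemiluminescence from enzyme complementation was read.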

[11] = qHTS assay for small molecule agonists of the antioxidant response element (ARE) signaling pathway measured by Nrf2-dependant transcriptional activity (AID 720636; active = well fitted curve in the direction sought with a large enough effect in the repeat runs; an effect the other way counts as inactive or inconclusive; also: % of control where 0% means no effect); settings: ARE-luc HepG2, Nrf2 luciferase reporter, 16 h; series mostly up to 92.4 µM
Procedure, shortened: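 HepG2 ARE-luc reporter line, 1% dialyzed FBS; 6 hr attachment at 37 C, compound pinned in, 16 hr at 37 C/5% CO2; ONE-Glo, 30 min RT, luminescence read.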

[12] = qHTS assay for small molecule agonists of the antioxidant response element (ARE) signaling pathway measured by Nrf2-dependant transcriptional activity - cell viability counter screen (AID 720653; active = well fitted curve in the direction sought with a large enough effect in the repeat runs; an effect the other way counts as inactive or inconclusive; also: % is scaled to controls: 0 for no effect and ±100 for the full control effect); settings: ARE-bla HepG2 viability, CellTiter-Glo ATP luminescence, 16 h; max response: stronger effect = lower value
Procedure, shortened: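 ARE-bla HepG2 cells (2,000/well) rested 5 hrs at 37C/5% CO2, then exposed to compounds in DMSO for 16 hrs. Viability was read in the same wells as intracellular ATP by luminescence, 30 min at room temperature after reagent addition.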

[13] = qHTS assay for cell viability of HEK293 cells (AID 743288); settings: ATP luminescence (CellTiter-Glo), 18 h; max response: stronger effect = lower value; also: % is scaled to controls: 0 for no effect and ±100 for the full control effect; nearly all actives have a fitted effect of over 50% in size
Procedure, shortened: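 HEK293, 18 h, 37 C, ATP luminescence. Cells at 2,000/well were allowed at least 5 h to settle before dosing; CellTiter-Glo developed 30 min at RT.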

[14] = qHTS assay for cell viability of the p53RE-bla HCT-116 cell line (AID 743292); settings: p53RE-bla HCT-116 viability, ATP luminescence, 16 h; series mostly up to 95 µM; also: % is scaled to controls: 0 for no effect and ±100 for the full control effect; nearly all actives have a fitted effect of over 55% in size
Procedure, shortened: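 Luminescent ATP quantitation (CellTiter-Glo) served as the viability read-out; reagent was added after 16 h compound exposure at 37 C and read after 30 min at room temperature. Cells: p53RE-bla HCT-116, 4,000 per well.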

[15] = target: Nuclear receptor subfamily 1 group I member 2 (Rattus norvegicus) (UniProt Q9R1A7); assay: qHTS assay for small molecule activators of the rat pregnane X receptor (rPXR) signaling pathway (AID 651751; call rule not given here; also: 0% is about no effect); settings: rPXR reporter cells, luciferase (One-Glo), 24 h
[16] = qHTS assay for small molecule activators of the human pregnane X receptor (PXR) signaling pathway (AID 720659; call rule not given here; also: 0% is about no effect); settings: DPX-2 HepG2 CYP3A4-luciferase, 24 h; series mostly up to 92.3 µM
[17] = target: Vitamin D3 receptor (Homo sapiens) (UniProt P11473); assay: qHTS assay for small molecule antagonists of vitamin D receptor signaling (AID 588541; calls by dose curve;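 also: receptor activated by calcitriol during compound treatment; % is scaled to controls: 0 for no effect and ±100 for the full control effect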); settings: HEK293T VDR-UAS-bla, beta-lactamase ratio, antagonist mode; series mostly up to 76.7 µM
Procedure, shortened: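 VDR-UAS-bla HEK293T cells (2000/well, 2% charcoal-stripped FBS) were treated with titrated compounds plus 1-alpha,25-dihydroxyvitamin D3 (50 nM or 3 nM final) for 16 h at 37 C. CCF4 beta-lactamase fluorescence was read; Hill fits gave IC50.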

[18] = target: Vitamin D3 receptor (Homo sapiens) (UniProt P11473); assay: qHTS assay for small molecule agonists of vitamin D receptor signaling (AID 588543; calls by dose curve;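 also: 0% = DMSO basal and 100% = reference agonist control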); settings: HEK293T VDR-UAS-bla, beta-lactamase ratio, 16 h; series mostly up to 76.8 µM
Procedure, shortened: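 Measured: β-lactamase reporter activity (CCF4, 405 nm excitation, 460/530 nm emission) in HEK293T VDR-UAS-bla cells after 16 h compound exposure at 37 °C. Normalization against 50 nM 1α,25-dihydroxyvitamin D3 and DMSO; Hill-fit EC50.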

[19] = target: Thyroid hormone receptor beta (Homo sapiens) (UniProt P10828); assay: qHTS assay for small molecule agonists of thyroid hormone receptor beta signaling (AID 588545; calls by dose curve); settings: TR-UAS-bla GripTite HEK 293, beta-lactamase ratio, agonist mode, 18 h; series mostly up to 76.7 µM
Procedure, shortened: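 Cells (2500/well) were seeded, incubated 4 hrs at 37 C, dosed with a compound series, incubated 18 hrs, loaded with CCF4 dye for 2 hrs at RT, then read for fluorescence. Data were scaled between DMSO (0%) and 10 nM T3 (100%).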

[20] = qHTS assay for small molecule agonists of the antioxidant response element (ARE) signaling pathway (AID 651741; active = well fitted activation curve with a large enough effect in the signal ratio; the % refers to the signal ratio; also: % of control where 0% means no effect); settings: HepG2 ARE-bla reporter, beta-lactamase FRET ratio, 16 h; series mostly up to 96 µM
Procedure, shortened: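 Beta-lactamase reporter expression driven by the antioxidant response element in HepG2 cells was detected by fluorescence with LiveBLAzer B/G FRET substrate (2 h, room temperature) following 16 h compound treatment at 37 C.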

Nuclear receptor subfamily 1 group I member 2 (Rattus norvegicus), sequence (Q9R1A7 whole entry, looked up): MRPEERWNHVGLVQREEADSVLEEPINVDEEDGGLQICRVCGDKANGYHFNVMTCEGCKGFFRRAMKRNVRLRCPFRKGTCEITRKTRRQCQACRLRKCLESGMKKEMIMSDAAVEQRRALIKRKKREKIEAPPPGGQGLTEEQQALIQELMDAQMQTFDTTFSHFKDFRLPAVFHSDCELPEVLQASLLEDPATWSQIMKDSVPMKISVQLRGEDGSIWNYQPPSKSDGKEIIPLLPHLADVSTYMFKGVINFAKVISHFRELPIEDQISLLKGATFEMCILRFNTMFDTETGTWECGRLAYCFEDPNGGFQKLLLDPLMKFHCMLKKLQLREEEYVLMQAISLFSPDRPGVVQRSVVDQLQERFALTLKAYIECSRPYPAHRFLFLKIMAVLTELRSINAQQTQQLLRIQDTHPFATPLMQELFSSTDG
Thyroid hormone receptor beta (Homo sapiens), sequence (P10828 whole entry, looked up): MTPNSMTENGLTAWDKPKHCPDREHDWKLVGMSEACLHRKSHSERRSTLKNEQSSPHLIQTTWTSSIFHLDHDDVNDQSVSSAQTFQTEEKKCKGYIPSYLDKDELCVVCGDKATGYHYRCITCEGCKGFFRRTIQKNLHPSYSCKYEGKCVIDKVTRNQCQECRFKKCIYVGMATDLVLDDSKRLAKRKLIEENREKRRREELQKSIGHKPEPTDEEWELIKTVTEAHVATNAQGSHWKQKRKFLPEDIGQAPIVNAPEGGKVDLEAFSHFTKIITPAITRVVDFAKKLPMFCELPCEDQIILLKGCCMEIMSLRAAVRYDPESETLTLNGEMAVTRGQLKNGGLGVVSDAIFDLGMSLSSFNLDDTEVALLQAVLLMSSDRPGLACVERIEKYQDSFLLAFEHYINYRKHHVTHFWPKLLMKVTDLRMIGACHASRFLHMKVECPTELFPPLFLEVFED
Vitamin D3 receptor (Homo sapiens), sequence (P11473 whole entry, looked up): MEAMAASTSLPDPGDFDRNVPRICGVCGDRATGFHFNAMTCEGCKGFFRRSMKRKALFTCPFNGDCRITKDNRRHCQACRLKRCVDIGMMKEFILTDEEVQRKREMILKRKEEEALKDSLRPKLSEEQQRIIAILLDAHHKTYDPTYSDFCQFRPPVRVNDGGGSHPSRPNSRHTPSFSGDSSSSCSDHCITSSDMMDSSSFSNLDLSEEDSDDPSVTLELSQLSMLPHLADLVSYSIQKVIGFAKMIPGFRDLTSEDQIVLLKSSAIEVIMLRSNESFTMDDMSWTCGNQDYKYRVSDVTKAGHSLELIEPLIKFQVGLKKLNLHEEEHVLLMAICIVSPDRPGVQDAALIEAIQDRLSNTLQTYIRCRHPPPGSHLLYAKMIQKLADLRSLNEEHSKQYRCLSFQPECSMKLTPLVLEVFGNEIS
Retinoic acid receptor RXR-alpha (Homo sapiens), sequence (P19793 whole entry, looked up): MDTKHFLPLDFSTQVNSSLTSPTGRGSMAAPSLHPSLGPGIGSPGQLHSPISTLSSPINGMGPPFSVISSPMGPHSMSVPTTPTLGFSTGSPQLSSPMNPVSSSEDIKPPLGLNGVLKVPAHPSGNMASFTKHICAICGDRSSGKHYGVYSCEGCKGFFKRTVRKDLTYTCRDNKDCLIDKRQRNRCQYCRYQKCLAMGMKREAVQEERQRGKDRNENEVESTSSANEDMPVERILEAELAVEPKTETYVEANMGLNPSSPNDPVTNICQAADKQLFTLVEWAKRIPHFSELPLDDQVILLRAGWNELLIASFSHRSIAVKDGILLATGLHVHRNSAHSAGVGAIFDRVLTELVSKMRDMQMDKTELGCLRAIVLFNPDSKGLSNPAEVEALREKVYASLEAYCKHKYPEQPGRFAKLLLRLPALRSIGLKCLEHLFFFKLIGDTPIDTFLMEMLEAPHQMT
Glucocorticoid receptor (Homo sapiens), sequence (P04150 whole entry, looked up): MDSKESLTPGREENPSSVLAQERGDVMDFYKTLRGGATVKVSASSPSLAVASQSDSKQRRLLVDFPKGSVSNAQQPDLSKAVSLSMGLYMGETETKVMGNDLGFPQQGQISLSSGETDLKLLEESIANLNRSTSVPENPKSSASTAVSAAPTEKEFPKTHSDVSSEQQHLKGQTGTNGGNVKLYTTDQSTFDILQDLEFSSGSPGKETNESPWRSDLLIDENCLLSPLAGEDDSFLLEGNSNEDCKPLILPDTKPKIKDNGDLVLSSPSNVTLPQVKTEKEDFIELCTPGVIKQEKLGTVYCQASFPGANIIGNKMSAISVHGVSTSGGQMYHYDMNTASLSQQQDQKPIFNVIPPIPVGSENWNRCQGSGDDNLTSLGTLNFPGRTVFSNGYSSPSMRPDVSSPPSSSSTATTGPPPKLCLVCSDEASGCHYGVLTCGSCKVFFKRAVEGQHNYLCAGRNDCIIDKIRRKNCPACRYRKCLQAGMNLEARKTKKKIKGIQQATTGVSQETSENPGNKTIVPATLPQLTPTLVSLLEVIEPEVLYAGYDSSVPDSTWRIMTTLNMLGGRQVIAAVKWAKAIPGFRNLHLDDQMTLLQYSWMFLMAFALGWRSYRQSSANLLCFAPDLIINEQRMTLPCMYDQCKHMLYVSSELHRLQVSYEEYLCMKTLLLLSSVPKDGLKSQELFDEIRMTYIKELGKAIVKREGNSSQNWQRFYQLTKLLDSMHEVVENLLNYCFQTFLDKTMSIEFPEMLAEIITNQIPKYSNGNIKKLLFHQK
Peroxisome proliferator-activated receptor alpha (Homo sapiens), sequence (Q07869 whole entry, looked up): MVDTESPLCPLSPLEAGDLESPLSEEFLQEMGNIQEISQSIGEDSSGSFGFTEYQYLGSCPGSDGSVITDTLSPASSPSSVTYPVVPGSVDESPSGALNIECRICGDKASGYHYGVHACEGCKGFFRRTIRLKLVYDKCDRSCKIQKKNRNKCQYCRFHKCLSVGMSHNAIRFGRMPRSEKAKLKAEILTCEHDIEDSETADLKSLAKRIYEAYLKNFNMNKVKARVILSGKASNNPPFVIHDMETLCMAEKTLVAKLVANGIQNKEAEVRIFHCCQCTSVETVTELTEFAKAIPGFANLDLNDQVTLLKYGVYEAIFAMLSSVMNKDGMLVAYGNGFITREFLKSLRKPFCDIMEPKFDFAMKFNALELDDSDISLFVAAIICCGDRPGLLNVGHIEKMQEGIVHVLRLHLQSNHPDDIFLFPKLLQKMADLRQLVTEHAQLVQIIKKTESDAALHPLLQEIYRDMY

CC(C)CCCCCCCCCCCCCCC(=O)O
active: Potency [10] 39.8 µM
-6.99%: max response [4]
inactive: activation [1] -9.44% | Potency [2] | Potency [5] | max response [7] -25.1% | activation [8] 1.15% | activation [9] -2.9% | Potency [11] | max response [12] 4.34% | max response [13] -0.822% | Potency [14] | max response [15] 1.88% | outcome [16]
-12.3%: max response [6]
7.35%: max response [3]

Cc1ccc(C(C)(C)C)c(O)c1
-12.1%: max response [4]
inactive: Potency [17] | outcome [18] | Potency [5] | Potency [19] | max response [7] -3.16% | Potency [20] | activation [8] -4.17% | activation [9] 1.48% | Potency [11] | max response [12] 6.52% | max response [13] -6.81% | Potency [14] | max response [15] 1.73%
-16%: max response [6]

C=CCOc1nc(OCC=C)nc(OCC=C)n1
-0.634%: max response [4]
-8.71%: max response [6]
15.5%: max response [3]
inactive: activation [1] -1.63% | Potency [2] | Potency [17] | outcome [18] | Potency [5] | Potency [19] | max response [7] 0.817% | activation [8] -3.44% | max response [10] -2.18% | Potency [11] | max response [12] 1.36% | max response [13] -0.661% | Potency [14] | max response [15] -0.162%

c1ccc2c(c1)ccc1c3ccccc3ccc21
-11.3%: max response [4]
1.74%: max response [3]
-22.1%: max response [6]
inactive: outcome [18] | Potency [5] | Potency [19] | max response [7] -7.12% | activation [8] 0.403% | max response [10] -3.59% | max response [12] -24.7% | max response [13] -7.41% | Potency [14]

C=CC(=O)OCCOc1ccccc1
-44.3%: max response [3]
-0.297%: max response [6]
inactive: activation [1] -7.33% | Potency [2] | Potency [17] | outcome [18] | Potency [19] | max response [7] -20.4% | activation [8] 0.464% | activation [9] -0.084% | max response [10] -0.522% | max response [12] -16.9% | max response [13] -15.9% | Potency [14] | max response [15] 2.62% | outcome [16]

CCCCC(CC)COC(C)=O (stereo not drawn)
inactive: activation [1] -0.969% | Potency [2] | Potency [17] | Potency [5] | Potency [19] | max response [7] -2.2% | Potency [20] | activation [9] -1.93% | max response [10] -0.237% | max response [12] 3.74% | max response [13] -7.43% | Potency [14] | max response [15] -1.91% | outcome [16]
-20.2%: max response [4]
-1.25%: max response [6]
8.6%: max response [3]
